TcdB inh = TcdB glycohydrolase inhibitors, primary screen, biochemical, single point, plate reader; Toxin B (Clostridioides difficile), P18177; TcdB glycohydrolase enzymatic assay; inhibition, % at 9.99 µM; 350,000 tested, 0.24% active; AID 652162, 2013; in the data active = inhibition above about 10%
Y pestis TopoI = Yersinia pestis topoisomerase I inhibitors, primary screen, biochemical, cleavage product accumulation, plate reader, single point; DNA topoisomerase I (Yersinia pestis CO92); Y. pestis Topo-I cleavage product accumulation; activity, % at 10 µM; 360,000 tested, 0.064% active; AID 504884, 2011; in the data active = activity above about 50%, passing the limit was not always enough
GDH-TPI counter-1 = GDH-TPI coupling enzyme inhibitors, primary screen, artefact control for M. tuberculosis FBA inhibitor project, biochemical, absorbance, full deck; GDH-TPI coupled enzyme counterscreen, NADH absorbance; inhibition, % at 4.8 µM; 360,000 tested, 1.2% active; AID 588335, 2011; in the data active = inhibition above about 30%;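 note: 0% = DMSO wells and 100% = wells lacking the enzyme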
PrPC TRFRET = inhibitors of human cell surface prion protein PrPC, primary screen, cell-based, TR-FRET | Major prion protein (Homo sapiens), P04156 | TR-FRET read-out | inhibition, % at 13.8 µM | 370,000 tested, 0.43% active; in the data active = inhibition above about 24%; note: 0% = median of the test wells and 100% = reference compound wells
Mtb FBA inh = Mtb FBA enzyme inhibitors, primary screen, biochemical, fluorescence, strain H37Rv; Fructose-bisphosphate aldolase (Mycobacterium tuberculosis (strain ATCC 25618 / H37Rv)), …; purified M. tuberculosis FBA, fluorescence read-out; inhibition, % at 1 µM; 360,000 tested, 2.3% active; AID 588726, 2011;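 note: 0% = vehicle and 100% = reference inhibitor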
Target sequence (P9WQA3 whole entry, looked up): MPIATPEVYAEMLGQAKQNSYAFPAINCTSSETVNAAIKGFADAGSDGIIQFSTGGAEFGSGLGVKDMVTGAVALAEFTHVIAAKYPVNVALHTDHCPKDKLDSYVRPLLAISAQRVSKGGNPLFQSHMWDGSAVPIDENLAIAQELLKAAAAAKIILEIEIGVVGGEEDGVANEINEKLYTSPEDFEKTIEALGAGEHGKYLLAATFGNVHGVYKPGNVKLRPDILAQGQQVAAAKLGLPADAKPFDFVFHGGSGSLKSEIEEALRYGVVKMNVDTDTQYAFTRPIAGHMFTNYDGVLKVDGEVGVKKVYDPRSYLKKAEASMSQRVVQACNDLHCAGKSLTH
Mtb FBA inh conf = M. tuberculosis aldolase blockers, biochemical, fluorescence, strain H37Rv, confirmation; shares compounds with Mtb FBA inh; purified M. tuberculosis FBA, fluorescence read-out; 5,600 tested, 78% active; inhibition, % at 1 µM;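 note: 0% = vehicle wells and 100% = reference inhibitor wells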
GDH-TPI counter-2 = GDH-TPI coupling enzyme inhibitors, artefact control for M. tuberculosis FBA inhibitor project, biochemical, fluorescence, high throughput. inhibition, % at 1 µM. 5,600 tested, 81% active. shares compounds with Mtb FBA inh. GDH-TPI coupled enzyme counterscreen; in the data active = inhibition above about 10%
GDH-TPI DR = GDH-TPI coupling enzyme inhibitors, dose response, artefact control for M. tuberculosis FBA inhibitor project, biochemical, fluorescence, IC50; shares compounds with Mtb FBA inh; GDH-TPI coupled enzyme assay, artifact counterscreen; IC50, µM; 170 tested, 79% active; call rule not given here
* = called active by the depositor; . = not tested or not shown; + = active, no number. Shown are actives, neighbours in structure and some others; about 3.2% of the full set was active somewhere. Cut-off read from the data, not from the text of the source, unless noted: active = inhibition above about 27%; inactive = the rest.

SMILES | TcdB inh | Y pestis TopoI | GDH-TPI counter-1 | PrPC TRFRET | Mtb FBA inh | Mtb FBA inh conf | GDH-TPI counter-2 | others
Cc1cccn2c(=O)c3cc(C(=O)N4COCC4(C)C)sc3nc12 | 1 | 7 | -8 | -10 | 44* | 191* | 149*
CCO[C@H]1c2c(ccc3ccc(=O)oc23)OC(C)(C)[C@H]1O | 1 | -8 | 9 | -6 | 35* | + | +
Cc1cc(C)nc(-n2ncc3c2CC(c2cccc(Cl)c2)CC3=O)n1 (configuration not stated) | 2 | 21 | 16 | 9 | 29* | 75* | 56*
O=C(C[C@@H]1CC[C@H](NC(=O)c2ccccc2)[C@@H](CO)O1)NCCc1ccncc1 | 0 | . | . | . | . | . | .
COCC1CCCCN1Cc1cn(-c2ccccc2)nc1-c1ccc2c(c1)OCO2 (configuration not stated) | 0 | 21 | -4 | 2 | 7 | . | .
Cc1ccccc1N(CC(=O)NC1CCCCC1)C(=O)c1csnn1 | 1 | -4 | -2 | 2 | 0 | . | .
O=C(C[C@@H]1C[C@@H]2c3cc(NC(=O)c4ccc5c(c4)OCO5)ccc3O[C@@H]2[C@H](CO)O1)NCC(F)(F)F | 1 | . | . | . | . | . | .
N=c1c(S(=O)(=O)c2ccccc2)cc2c(=O)n3ccccc3nc2n1CCCN1CCOCC1 | -1 | -5 | 10 | -25 | 52* | 48* | 38*
CCCN(C)C[C@@H]1OCCCC[C@H](C)Oc2ccc(NC(=O)C3CCCCC3)cc2C(=O)N([C@@H](C)CO)C[C@@H]1C | -6 | . | . | . | . | . | .
NC(=O)c1ccccc1NCC(=O)c1ccc(F)cc1 | 1 | 0 | -4 | 0 | 31* | 103* | 87*
O=C(C[C@@H]1C[C@@H]2c3cc(NC(=O)NC4CCCC4)ccc3O[C@@H]2[C@H](CO)O1)NC1CCCC1 | 0 | . | . | . | . | . | .
COc1ccc2cc(C(=O)C3CCCN(C(=O)c4cnccn4)C3)ccc2c1 (configuration not stated) | 2 | 8 | 13 | 15 | 88* | 55* | 45*
COC(=O)Cc1c(C)c2ccc(OC(=O)c3ccccc3)cc2oc1=O | . | -3 | 8 | -2 | 79* | 99* | 90*
CN(Cc1ccc(F)cc1)C(=O)CNC(=O)c1cccs1 | -1 | 5 | 4 | -1 | 64* | 1 | -5
N#Cc1ccc(-c2nc3ccc(Cl)cn3c2Cc2cccc(F)c2)cc1 | 4 | . | . | 2 | 43* | + | 191*
COc1ccc(OC)c(NC(=O)c2c(NC(=O)CCC(=O)O)sc3c2CCCCC3)c1 | . | 6 | 6 | -2 | 1 | . | .
Cc1cccc(-c2cc3nc(C)cc(N4CC(C)CC(C)C4)n3n2)c1 (configuration not stated) | . | -2 | 10 | 1 | 67* | 56* | 30*
C=CCNC(=O)CSc1ncc2c(n1)-c1c(csc1SC)CC2 | 3 | 10 | 11 | 4 | 99* | 82* | 59*
COc1cccc(-c2nn(C)c3sc(C(=O)NCc4ccccn4)cc23)c1 | . | -1 | 20 | 7 | 80* | 0 | -2
COc1ccc(-c2cc(C(=O)NC3CCCC3)c3ccccc3n2)cc1 | 2 | 7 | 21 | -4 | 41* | 72* | 55*
COCCCNC(=O)c1ccc2nc3ccccc3c(=O)n2c1 | . | 5 | 13 | -20 | 66* | 121* | 106*
O=C(O)c1ccc(COc2ccc3c4c(c(=O)oc3c2)CCC4)o1 | . | 2 | 22 | 4 | 34* | 95* | 64*
O=C(Nc1cccnc1)C1Cc2c(-c3ccc4c(c3)OCO4)ccnc2O1 (configuration not stated) | 2 | 4 | 2 | 14 | 54* | + | 162*
COC(=O)C1=C(C)NC(=O)/C1=C\c1cc(C)n(-c2c(C)cccc2C)c1C | . | 4 | 12 | 2 | -3 | . | .
CCn1c(SCc2ccccc2Cl)nc2nc3c(cc2c1=O)CCCC3 | 1 | 0 | 3 | 3 | 28* | 85* | 61*
SMILES | TcdB inh | Y pestis TopoI | GDH-TPI counter-1 | PrPC TRFRET | Mtb FBA inh | Mtb FBA inh conf | GDH-TPI counter-2 | others
CCOC(=O)NN1C(=O)c2ccccc2NC1(C)C | 1 | -1 | 3 | 1 | 104* | 136* | 112*
CCOc1ccc(C(CC(=O)O)NC(=O)c2sc3ccccc3c2Cl)cc1 (configuration not stated) | -2 | 7 | 4 | 23 | 1 | . | .
Cc1nc2ccccn2c1-c1nnco1 | . | 0 | 3 | -3 | 36* | 5 | -4
O=C1NC(=Nc2ccccc2Cl)S/C1=C\c1cccc([N+](=O)[O-])c1 | 0 | 0 | 22 | 6 | 0 | . | .
COc1ccc(CN(C)C[C@H]2Oc3c(NS(=O)(=O)c4cccs4)cccc3C(=O)N([C@@H](C)CO)C[C@H]2C)cc1 | -2 | . | . | . | . | . | .
Cc1ccc2c(C)cc[n+](CCCS(=O)(=O)[O-])c2c1 | . | -4 | 13 | -6 | 43* | 13 | 5 | GDH-TPI DR=>10
CCN1CCN(CCCNC(=O)c2cc3c(s2)-c2ccccc2OC3)CC1 | 0 | 2 | 30 | -11 | . | . | .
CCCNC(=O)N1CCC2(CC1)CN(C(=O)CC)[C@@H](CO)c1c2c2ccc(OC)cc2n1C | -2 | . | . | . | . | . | .
COc1ccc(-c2nnc(CSc3nc4ccccc4c(=O)n3C)o2)cc1OC | 0 | -2 | -3 | . | 0 | . | .
COc1ccc2[nH]c3c(N4CCc5ccccc5C4)ncnc3c2c1 | 3 | -13 | 5 | 20 | 40* | 1 | 1
CCOC(=O)CNC(=O)c1ccc(C)cc1 | . | 0 | 11 | -5 | 3 | . | .
